# Data: PubChem BioAssay (Tox21)
# Values joined by “and” are separate entries in the source; they are usually repeats but may differ in a detail not shown here. Equal entries are not always repeated. Results filed as inconclusive are left out. A call without a number means that no potency is given here. Active and inactive are the calls of the source. Unless noted, calls follow the shape of the dose curve; as a rule, active = well fitted curve in the direction sought with a large enough effect in the repeat runs; inconclusive = weak or mixed curves; inactive = no such curve, though single readings can be large; an effect the other way counts as inactive or inconclusive.
# Key:
# [1] = molecular target: Aryl hydrocarbon receptor (Homo sapiens) (UniProt P35869); assay: qHTS assay to identify small molecule that activate the aryl hydrocarbon receptor (AhR) signaling pathway (AID 743085); also: nearly all actives have a fitted effect of over 15% in size; also: potency is read from the fitted curve at half-maximal effect;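 as to activation: HG2L7.5c1 human HepG2 liver cells with stably integrated DRE-driven firefly reporter; series mostly up to about 70 µM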
# How it was run: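 24 h compound exposure, 37C, HepG2-derived HG2L7.5c1 cells with DRE-responsive luciferase. Readouts: fluorescence viability, then luminescence at room temperature after 30 min.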
# [2] = qHTS assay to identify small molecule that activate the aryl hydrocarbon receptor (AhR) signaling pathway - cell viability counter screen (AID 743086); also: nearly all actives have a fitted effect of over 45% in size; also: potency is read from the fitted curve at half-maximal effect
# How it was run: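 HepG2-AhR-luc (HG2L7.5c1) cells, 4000/well, were preincubated 5 h at 37C, exposed to compound in qHTS format for 24 hr at 37C, then given CellTiter-Fluor for 30 min; viability was read as fluorescence in the reporter wells.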
# [3] = qHTS assay to identify small molecule antagonists of the peroxisome proliferator-activated receptor gamma (PPARg) signaling pathway - cell viability counter screen (AID 743194); also: nearly all actives have a fitted effect of over 55% in size; also: potency is read from the fitted curve at half-maximal effect
# How it was run: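 PPARg-UAS-bla HEK293H cells were plated, rested 5 h at 37 C, then treated with compounds plus rosiglitazone (50 nM final) for 17 h at 37 C; viability was then read by CellTiter-Glo luminescence after 30 min at room temperature.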
# [4] = qHTS assay for small molecule agonists of the antioxidant response element (ARE) signaling pathway (AID 743202; active = well fitted activation curve with a large enough effect in the signal ratio in the repeat runs, not every such curve was filed as active; the % refers to the signal ratio)
# How it was run: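 Compounds delivered in DMSO to ARE-bla HepG2 cells (2,000 cells/well, pre-incubated 5 h) and left 16 h at 37 C. LiveBLAzer B/G FRET substrate then added for 2 h at RT before fluorescence reading.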
# [5] = qHTS assay for small molecule agonists of the antioxidant response element (ARE) signaling pathway - cell viability counter screen (AID 743203; calls by dose curve; also: nearly all actives have a fitted effect of over 55% in size; also: potency is read from the fitted curve at half-maximal effect)
# How it was run: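 ARE-bla HepG2 cells were plated, rested 5 h at 37C/5% CO2, then exposed to compounds in DMSO for 16 h. Viability was read as CellTiter-Glo luminescence after 30 min at room temperature, in the same wells as the ARE screen.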
# [6] = qHTS assay for small molecule activators of the heat shock response signaling pathway - cell viability counter screen (AID 743209); also: nearly all actives have a fitted effect of over 50% in size; also: potency is read from the fitted curve at half-maximal effect
# How it was run: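 HSE-bla HeLa cells plated overnight, then exposed to Tox21 compounds (23 nL in DMSO) for 5 h at 37 C. After the bla reporter read, CellTiter-Glo was added in the same wells and luminescence read after 30 min at room temperature.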
# [7] = qHTS assay for small molecule activators of the heat shock response signaling pathway (AID 743210; active = well fitted activation curve with a large enough effect in the signal ratio in the repeat runs, with a control signal flat, not every such curve was filed as active; the % refers to the signal ratio;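 also: HeLa cells with beta-lactamase reporter driven by heat shock elements; series mostly up to about 63 µM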)
# How it was run: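 Reporter gene assay: HeLa cells stably bearing an HSE-bla construct, compound treatment 5 h at 37 C, LiveBLAzer substrate 2.5 h at RT, fluorescence intensity.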
# [8] = qHTS assay to identify small molecule agonists of the peroxisome proliferator-activated receptor delta (PPARd) signaling pathway - cell viability counter screen (AID 743211); also: nearly all actives have a fitted effect of over 55% in size; also: potency is read from the fitted curve at half-maximal effect
# How it was run: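 Luminescent ATP viability assay (CellTiter-Glo, 30 min RT) in UAS-bla HEK293H cells carrying the PPAR delta reporter construct, 3000 cells/well, after a 17 h compound treatment at 37 C.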
# [9] = qHTS assay to identify small molecule antagonists of the peroxisome proliferator-activated receptor delta (PPARd) signaling pathway - cell viability counter screen (AID 743213); also: nearly all actives have a fitted effect of over 50% in size; also: potency is read from the fitted curve at half-maximal effect
# How it was run: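 PPARd-bla HEK293H cells were treated with compounds plus agonist L165041 (300 nM final) for 17 h at 37 C. Viability was then read in the same wells by CellTiter-Glo luminescence after 30 min at room temperature.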
# [10] = qHTS assay to identify small molecule agonists of the farnesoid-X-receptor (FXR) signaling pathway - cell viability counter screen (AID 743218); also: nearly all actives have a fitted effect of over 45% in size; also: potency is read from the fitted curve at half-maximal effect
# How it was run: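 FXR-UAS-bla HEK 293T cells exposed to compounds for 16 h at 37C. Cytotoxicity read in the same wells by CellTiter-Glo luminescence after 30 min at room temperature, following the beta-lactamase FRET read.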
# [11] = qHTS assay to identify small molecule antagonists of the farnesoid-X-receptor (FXR) signaling pathway - cell viability counter screen (AID 743221; active = well fitted cell-killing curve with a large enough effect in the repeat runs, not every such curve was filed as active; also: nearly all actives have a fitted effect of over 50% in size; also: potency is read from the fitted curve at half-maximal effect)
# How it was run: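 In GeneBLAzer FXR-UAS-bla HEK 293T cells stimulated with 50 uM chenodeoxycholic acid (final), compounds acted for 16 h at 37 C. Viability was assessed afterwards by CellTiter-Glo luminescence.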
# [12] = molecular target: Vitamin D3 receptor (Homo sapiens) (UniProt P11473); assay: qHTS assay to identify small molecule agonists of the vitamin D receptor (VDR) signaling pathway (AID 743222; calls by dose curve)
# How it was run: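 VDR-bla cells plated 4 h at 37 C, then exposed to compounds for 16 h at 37 C. Beta-lactamase reporter activity measured by fluorescence after 2 h room-temperature loading with LiveBLAzer B/G FRET substrate.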
# [13] = molecular target: Vitamin D3 receptor (Homo sapiens) (UniProt P11473); assay: qHTS assay to identify small molecule antagonists of the vitamin D receptor (VDR) signaling pathway (AID 743223; active = well fitted inhibition curve with a large enough effect in the signal ratio in the repeat runs, not every such curve was filed as active; the % refers to the signal ratio; also: potency is read from the fitted curve at half-maximal effect)
# How it was run: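 Agonist 1alpha,25-dihydroxyvitamin D3 (3 nM in well) was added with each compound to VDR-bla cells preincubated 4 h. Cells stood 16 h at 37C, then FRET substrate 2 h at room temperature; fluorescence intensity recorded.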
# [14] = qHTS assay to identify small molecule agonists of the vitamin D receptor (VDR) signaling pathway - cell viability counter screen (AID 743224); also: nearly all actives have a fitted effect of over 50% in size; also: potency is read from the fitted curve at half-maximal effect
# How it was run: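 VDR-bla cells, 4 h after plating, exposed to compounds for 16 h at 37C; viability then read in the same wells as CellTiter-Glo luminescence after 30 min at room temperature, following the bla FRET read.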
# [15] = molecular target: Peroxisome proliferator-activated receptor gamma (Homo sapiens) (UniProt P37231); assay: qHTS assay to identify small molecule agonists of the peroxisome proliferator-activated receptor gamma (PPARg) signaling pathway (AID 743094; active = well fitted activation curve with a large enough effect in the signal ratio in the repeat runs, not every such curve was filed as active; the % refers to the signal ratio)
# How it was run: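 GeneBLAzer PPARg UAS-bla HEK293H cells were plated, rested 5 h, then exposed to compounds for 17 h at 37C. Beta-lactamase activity was read by LiveBLAzer B/G FRET substrate fluorescence after 1 h at room temperature.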
# [16] = molecular target: Peroxisome proliferator-activated receptor gamma (Homo sapiens) (UniProt P37231); assay: qHTS assay to identify small molecule antagonists of the peroxisome proliferator-activated receptor gamma (PPARg) signaling pathway (AID 743191; calls by dose curve; also: series mostly up to about 63 µM; nearly all actives have a fitted effect of over 30% in size)
# How it was run: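 GeneBLAzer PPARg UAS-bla HEK293H cells carrying a UAS-driven beta-lactamase reporter were plated at 3000 cells/well, preincubated 5 h at 37C, then given compound for 17 h at 37C; LiveBLAzer B/G FRET substrate was read after 1 h at room temperature.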
# [17] = molecular target: Peroxisome proliferator-activated receptor delta (Homo sapiens) (UniProt Q03181); assay: qHTS assay to identify small molecule agonists of the peroxisome proliferator-activated receptor delta (PPARd) signaling pathway (AID 743212; calls by dose curve)
# How it was run: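 A PPARd-bla HEK293H line with beta-lactamase under an Upstream Activator Sequence is treated with compounds at 37 C. Substrate loading for 2 h at room temperature precedes the fluorescence measurement.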
# [18] = molecular target: Peroxisome proliferator-activated receptor delta (Homo sapiens) (UniProt Q03181); assay: qHTS assay to identify small molecule antagonists of the peroxisome proliferator-activated receptor delta (PPARd) signaling pathway (AID 743215; active = well fitted inhibition curve with a large enough effect in the signal ratio in the repeat runs, not every such curve was filed as active; the % refers to the signal ratio;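 also: cells stimulated with agonist L165041 at 300 nM final during compound exposure; series mostly up to about 62 µM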)
# How it was run: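 PPARd-bla HEK293H cells (UAS-bla reporter) preincubated 5 h, then given compound plus 300 nM final L165041 agonist for 17 h at 37 C. Beta-lactamase activity read by LiveBLAzer B/G FRET substrate fluorescence after 2 h at room temperature.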
# [19] = molecular target: Bile acid receptor (Homo sapiens) (UniProt Q96RI1); assay: qHTS assay to identify small molecule agonists of the farnesoid-X-receptor (FXR) signaling pathway (AID 743220; active = well fitted activation curve with a large enough effect in the signal ratio in the repeat runs, not every such curve was filed as active; the % refers to the signal ratio)
# How it was run: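 Beta-lactamase reporter under UAS control in GeneBLAzer FXR HEK 293T cells (5000/well) measured with LiveBLAzer FRET substrate after 2 h at room temperature. Compound exposure lasted 16 h at 37C.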
# [20] = molecular target: Bile acid receptor (Homo sapiens) (UniProt Q96RI1); assay: qHTS assay to identify small molecule antagonists of the farnesoid-X-receptor (FXR) signaling pathway (AID 743217; active = well fitted inhibition curve with a large enough effect in the signal ratio in the repeat runs, not every such curve was filed as active; the % refers to the signal ratio)
# How it was run: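 FXR-UAS-bla HEK 293T cells (beta-lactamase reporter) given compound plus chenodeoxycholic acid (50 uM final), 16 h at 37C. LiveBLAzer B/G FRET substrate added for 2 h at room temperature; fluorescence read.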
# Sequence of Vitamin D3 receptor (Homo sapiens) (P11473 whole entry, looked up): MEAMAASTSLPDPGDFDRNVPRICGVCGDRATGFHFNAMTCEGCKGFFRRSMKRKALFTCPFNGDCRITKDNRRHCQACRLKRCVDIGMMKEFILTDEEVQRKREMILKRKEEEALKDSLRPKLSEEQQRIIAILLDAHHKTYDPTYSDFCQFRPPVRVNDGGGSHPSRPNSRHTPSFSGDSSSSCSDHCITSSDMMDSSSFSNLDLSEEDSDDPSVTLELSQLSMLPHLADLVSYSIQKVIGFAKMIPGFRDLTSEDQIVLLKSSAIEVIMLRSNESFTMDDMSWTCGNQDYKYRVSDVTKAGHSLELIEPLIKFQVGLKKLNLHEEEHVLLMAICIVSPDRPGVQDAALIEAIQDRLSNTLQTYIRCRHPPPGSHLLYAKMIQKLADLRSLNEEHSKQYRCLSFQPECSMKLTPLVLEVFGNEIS
# Sequence of Bile acid receptor (Homo sapiens) (Q96RI1 whole entry, looked up): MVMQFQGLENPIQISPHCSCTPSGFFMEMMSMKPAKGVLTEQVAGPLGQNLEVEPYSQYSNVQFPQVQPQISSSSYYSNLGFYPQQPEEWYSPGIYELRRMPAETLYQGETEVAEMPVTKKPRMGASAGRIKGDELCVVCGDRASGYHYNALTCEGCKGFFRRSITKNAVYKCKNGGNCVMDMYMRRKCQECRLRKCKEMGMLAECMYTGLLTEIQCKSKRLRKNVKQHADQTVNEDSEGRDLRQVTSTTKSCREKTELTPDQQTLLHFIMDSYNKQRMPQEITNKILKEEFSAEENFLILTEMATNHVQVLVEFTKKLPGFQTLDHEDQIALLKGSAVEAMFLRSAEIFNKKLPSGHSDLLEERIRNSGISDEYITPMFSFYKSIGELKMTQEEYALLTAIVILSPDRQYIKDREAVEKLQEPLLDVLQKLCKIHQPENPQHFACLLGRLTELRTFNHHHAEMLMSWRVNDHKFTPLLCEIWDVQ
# Sequence of Peroxisome proliferator-activated receptor delta (Homo sapiens) (Q03181 whole entry, looked up): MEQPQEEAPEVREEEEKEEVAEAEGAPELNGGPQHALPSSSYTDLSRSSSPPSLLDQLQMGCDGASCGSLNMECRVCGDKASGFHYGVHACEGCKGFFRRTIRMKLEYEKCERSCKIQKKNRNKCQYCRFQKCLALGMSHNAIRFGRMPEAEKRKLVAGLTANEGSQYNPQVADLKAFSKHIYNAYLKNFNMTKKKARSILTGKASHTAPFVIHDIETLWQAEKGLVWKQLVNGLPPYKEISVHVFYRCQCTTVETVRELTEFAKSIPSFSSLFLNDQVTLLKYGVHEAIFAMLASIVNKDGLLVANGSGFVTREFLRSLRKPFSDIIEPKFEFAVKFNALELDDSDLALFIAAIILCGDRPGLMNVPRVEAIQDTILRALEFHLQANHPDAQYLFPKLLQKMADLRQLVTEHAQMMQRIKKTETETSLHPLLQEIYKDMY
# Sequence of Aryl hydrocarbon receptor (Homo sapiens) (P35869 whole entry, looked up): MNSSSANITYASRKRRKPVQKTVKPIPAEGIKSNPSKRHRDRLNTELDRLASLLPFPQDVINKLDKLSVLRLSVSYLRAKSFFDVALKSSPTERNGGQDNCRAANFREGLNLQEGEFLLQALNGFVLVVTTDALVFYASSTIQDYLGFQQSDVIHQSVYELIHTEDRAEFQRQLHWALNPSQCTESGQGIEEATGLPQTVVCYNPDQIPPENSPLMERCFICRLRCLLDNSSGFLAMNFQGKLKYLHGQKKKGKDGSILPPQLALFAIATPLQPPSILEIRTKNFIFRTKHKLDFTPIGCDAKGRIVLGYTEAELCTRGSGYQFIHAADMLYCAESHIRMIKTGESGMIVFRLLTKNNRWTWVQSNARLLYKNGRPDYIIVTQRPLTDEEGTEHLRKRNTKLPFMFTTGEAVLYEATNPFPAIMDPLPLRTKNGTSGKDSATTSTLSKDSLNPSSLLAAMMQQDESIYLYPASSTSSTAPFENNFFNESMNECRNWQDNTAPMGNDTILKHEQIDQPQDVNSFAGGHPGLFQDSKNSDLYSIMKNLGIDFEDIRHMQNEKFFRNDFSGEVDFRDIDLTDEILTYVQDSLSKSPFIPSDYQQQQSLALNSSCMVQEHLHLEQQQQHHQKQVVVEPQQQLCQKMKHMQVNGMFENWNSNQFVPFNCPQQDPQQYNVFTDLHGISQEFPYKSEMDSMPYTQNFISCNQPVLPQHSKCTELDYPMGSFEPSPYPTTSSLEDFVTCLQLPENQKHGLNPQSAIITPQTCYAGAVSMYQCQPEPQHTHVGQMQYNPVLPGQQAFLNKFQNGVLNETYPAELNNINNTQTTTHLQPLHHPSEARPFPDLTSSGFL
# Sequence of Peroxisome proliferator-activated receptor gamma (Homo sapiens) (P37231 whole entry, looked up): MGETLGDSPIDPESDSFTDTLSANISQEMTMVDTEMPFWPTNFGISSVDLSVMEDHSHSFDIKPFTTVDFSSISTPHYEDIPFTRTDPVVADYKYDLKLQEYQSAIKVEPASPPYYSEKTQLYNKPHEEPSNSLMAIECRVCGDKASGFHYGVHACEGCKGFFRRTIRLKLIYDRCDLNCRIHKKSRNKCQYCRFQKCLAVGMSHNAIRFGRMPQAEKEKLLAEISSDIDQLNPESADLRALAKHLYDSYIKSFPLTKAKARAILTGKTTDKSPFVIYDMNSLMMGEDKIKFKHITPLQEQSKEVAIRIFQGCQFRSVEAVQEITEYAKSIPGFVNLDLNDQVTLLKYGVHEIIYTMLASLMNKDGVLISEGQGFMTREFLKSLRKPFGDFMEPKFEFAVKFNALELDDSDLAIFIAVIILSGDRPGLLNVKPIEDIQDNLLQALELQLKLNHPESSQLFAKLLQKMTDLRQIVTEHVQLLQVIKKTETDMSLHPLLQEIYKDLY
Structure (SMILES),Potency [1],Potency [2],Potency [3],Potency [4],Potency [5],Potency [6],outcome [7],Potency [8],Potency [9],Potency [10],Potency [11],Potency [12],Potency [13],Potency [14],Potency [15],Potency [16],Potency [17],Potency [18],outcome [19],Potency [20]
CNNCc1ccc(C(=O)NC(C)C)cc1,inactive,inactive,inactive,inactive,inactive,inactive,inactive,inactive,inactive,inactive,inactive,inactive,inactive,inactive,–,–,–,–,–,–
CN1CCC[C@H]1c1cccnc1,inactive,inactive,inactive,inactive,inactive,inactive,–,inactive,inactive,inactive,inactive,inactive,inactive,inactive,inactive,inactive,–,–,–,–
C=C(C)C(=O)OCC(C)O (centres undefined),inactive,inactive,inactive,inactive,inactive,inactive,inactive,inactive,inactive,inactive,inactive,inactive,inactive,inactive,–,–,inactive,inactive,–,–
CCCCCCCCCCCCCCCC[N+](C)(C)Cc1ccccc1,inactive,29.8 µM (active),25.3 µM (active) and 17.7 µM (active) and 33.5 µM (active),–,63.1 µM (active) and 49.4 µM (active) and 29.8 µM (active),50.5 µM (active) and 44.4 µM (active) and 23.7 µM (active),–,31.9 µM (active) and 8.86 µM (active) and 18.8 µM (active),22.6 µM (active) and 9.94 µM (active) and 13.3 µM (active),25.3 µM (active) and 22.3 µM (active) and 13.3 µM (active),63.6 µM (active) and 25 µM (active) and 16.8 µM (active),inactive,63.6 µM (active) and 49.8 µM (active),31.9 µM (active) and 8.86 µM (active) and 26.6 µM (active),inactive,–,–,inactive,inactive,–
C[C@](N)(Cc1ccc(O)c(O)c1)C(=O)O,inactive,inactive,inactive,inactive,inactive,inactive,–,inactive,inactive,inactive,inactive,inactive,inactive,inactive,inactive,inactive,–,–,–,–
Cc1ncc([N+](=O)[O-])n1C,inactive,inactive,inactive,inactive,inactive,inactive,inactive,inactive,inactive,inactive,inactive,inactive,inactive,inactive,–,–,inactive,inactive,inactive,inactive
Nc1c(N=Nc2ccc(-c3ccc(N=Nc4cc(S(=O)(=O)O)c5ccccc5c4N)cc3)cc2)cc(S(=O)(=O)O)c2ccccc12,23.7 µM (active) and 24.3 µM (active),21.1 µM (active) and 9.68 µM (active),inactive,–,–,inactive,inactive,inactive,inactive,inactive,inactive,–,inactive,inactive,inactive,–,inactive,inactive,inactive,inactive
CC(=O)CCC(=O)O,inactive,inactive,inactive,inactive,inactive,inactive,–,inactive,inactive,inactive,inactive,inactive,inactive,inactive,inactive,inactive,–,–,–,–
